HDAC3 inh = HDAC3 deacetylase inhibitors, primary screen, biochemical, fluorescence, cell-free homogeneous. inhibition, % at 8.3 µM. 320,000 compounds, 0.15% hits. AID 2718, 2010. Histone deacetylase 3 (Homo sapiens), O15379. recombinant HDAC3, fluorogenic peptide/trypsin coupled; in the data active = inhibition above about 26%, passing the limit was not always enough; inconclusive = no clear call, values can overlap the other calls
Target sequence (O15379 whole entry, looked up): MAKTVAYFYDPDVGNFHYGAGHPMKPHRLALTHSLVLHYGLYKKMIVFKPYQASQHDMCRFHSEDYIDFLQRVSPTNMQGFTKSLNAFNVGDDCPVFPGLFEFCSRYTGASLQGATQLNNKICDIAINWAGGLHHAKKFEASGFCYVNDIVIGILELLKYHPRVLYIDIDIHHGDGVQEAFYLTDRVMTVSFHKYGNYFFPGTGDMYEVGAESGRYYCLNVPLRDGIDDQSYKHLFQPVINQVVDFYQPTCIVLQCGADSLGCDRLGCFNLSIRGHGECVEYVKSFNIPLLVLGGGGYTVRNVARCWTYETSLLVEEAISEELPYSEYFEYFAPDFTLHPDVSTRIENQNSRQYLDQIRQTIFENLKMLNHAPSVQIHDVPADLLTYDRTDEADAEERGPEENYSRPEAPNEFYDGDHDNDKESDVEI
IDE act = human IDE activators in live cells, primary screen, fluorescence polarization, HEK cells, FAbeta-B substrate | Insulin-degrading enzyme (Homo sapiens), P14735 | FAbeta-B cleavage; 0% vehicle, 100% cell-free pure enzyme wells | activation, % at 5.96 µM | 340,000 compounds, 0.073% hits | AID 493087, 2011;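 active = activation above the mean of all tested compounds plus 3 SD, set per screening campaign, cut at about 17% in these data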
SUMO Mot1 rescue = yeast Mot1-301 growth rescue at high temperature, primary screen, SUMOylation pathway inhibitor project, S. cerevisiae, ATP luminescence, 38.5C; S. cerevisiae Mot1-301 growth rescue; percent above DMSO median, 100 means doubled; growth rescue, % at 18.8 µM; 320,000 compounds, 1% hits;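 active = every valid replicate shows activation above 250% relative to neutral control wells; inactive = the rest, any valid replicate at or below 250%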;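 also: OY570 slx delta 5 strain wells were the positive control but not used for scaling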
LANA-H2A inh = blockers of LANA interaction with H2A/H2B – biochemical, FP readout, HTS, primary screen. Protein LANA1 (Human herpesvirus 8 type P (isolate GK18)), Q9QR71. cell-free LANA-H2A/H2B peptide, fluorescence polarization. inhibition, % (no concentration beside the values). 320,000 compounds, 0.6% hits. AID 2629, 2010; in the data active = inhibition mostly above about 10%, no sharp cut-off; inactive = mostly below about 6.7%
IDE inh = human IDE inhibitors in live cells, primary screen, fluorescence polarization, HEK cells, FAbetaB substrate; 320,000 compounds, 0.41% hits; Insulin-degrading enzyme (Homo sapiens), P14735; FAbetaB cleavage; inhibition, % at 5.59 µM;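 active = percent inhibition above the average of all tested compounds plus 3 SD, set per screening campaign, cut at about 16% in these data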;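 also: IDE supplied by intact live HEK cells; FP after avidin binding of uncleaved biotin substrate so inhibition keeps polarization high; 0% = DMSO wells and 100% = 60 µM reference IDE inhibitor Ii1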
Numbers without * were called inactive; ? = inconclusive; . = not tested or not shown; ! = not confirmed by another sample. Rows were chosen to be rich in hits. Some 2.1% of all compounds tested hit in one or more screens of this group.

SMILES	HDAC3 inh	IDE act	SUMO Mot1 rescue	LANA-H2A inh	IDE inh
COc1cc2c(cc1OC)[C@@H]1Cc3cc4c(cc3[C@H](C2)N1C)OCO4	33.9*	-0.9	3.0	-14.1	1.6
COc1ccccc1NS(=O)(=O)c1ccc(C(=O)N2CC(C)OC(C)C2)cc1 (stereo not given)	0.4	7.4	-3.4	19.8*	-3.0
CCOc1ccc(NC(=O)CN(C)C(=O)C2CCCO2)cc1OCC (stereo not given)	.	-4.2	.	.	.
COc1ccc(/C=N/NC2=NS(=O)(=O)c3ccccc32)cc1	4.1	-1.5	12.7	-4.7	-1.6
C=CCn1c(SCC(=O)N2c3ccccc3Sc3ccccc32)nnc1-c1ccco1	0.2	-0.4	16.4	23.4*	2.7
CCCCCCc1cc2cc(C(=O)OCC)c(=O)oc2cc1O	-55.6	4.7	-4.7	-6.1	-1.2
Cc1ccc2ccc(S(=O)(=O)NCc3ccco3)cc2c1	-1.5	1.3	8.9	4.0	-0.6
COC(=O)C1CCN(C(=O)CSc2nnc(-c3ccncc3)o2)CC1	-1.6	0.2	312.0*	-2.4	-2.5
COc1ccccc1C(=O)N/N=C/c1ccc2c(c1)OCO2	5.1	5.0	301.2*	-4.5	6.5
Cc1nc2sc3c(c2c(=O)[nH]1)CCC3	3.8	2.1	-9.4	1.3	-3.4
COc1ccc2c(COC(=O)CC3Sc4ccccc4NC3=O)cc(=O)oc2c1 (stereo not given)	-2.1	3.5	1.8	15.0*	3.6
COC(=O)c1[nH]c2ccc(C)cc2c1NC(=O)C1=COCCO1	5.1	2.5	-11.2	0.5	3.1
COc1ccc(Cl)cc1C(=O)N1CCN(Cc2ccc3c(c2)OCO3)CC1	-2.9	4.7	-0.2	14.3*	-3.1
COc1cc2c(cc1OC)C(NNC(=O)c1ccc(Br)o1)=NC(C)(C)C2	13.5	8.5	14.6	-1.8	4.3
CC(C)(C)N(Cc1ccccc1)C(=O)COC(=O)c1ccc(N2CCCC2=O)cc1	-7.0	4.6	-13.5	0.1	-12.8
COc1ccc(NC(=O)CN(C)CC(=O)N2CCCCCC2)cc1	.	3.9	.	.	.
COc1ccc(CNc2cc(NCCCO)c([N+](=O)[O-])c3nonc23)cc1	-2.0	-5.0	169.6	-36.2	-1.1
O=C(O)[C@H](Cc1ccccc1)NC(=O)N1CCC(Cc2ccccc2)CC1	1.4	1.6	400.3	17.9*	4.1
CCOc1ccc(OCCC(=O)N(CC)CC(=O)Nc2c(F)cccc2F)cc1	0.8	5.4	-5.7	-0.2	-2.0
COc1cccc(C2c3[nH]c4ccccc4c3C[C@H]3C(=O)N(c4ccccc4C(=O)N4CCC(C(=O)O)CC4)C(=O)N23)c1 (stereo not given in full)	6.9	1.6	-24.3	9.4	0.5
S=C1NC2=C(CCCC2=C2SCCS2)C(c2ccccc2)N1 (stereo not given)	95.0*	-4.6	-22.6	-0.5	4.4
Cc1c(NS(=O)(=O)c2cc(C(=O)NCc3ccco3)cc(Cl)c2Cl)c(=O)n(-c2ccccc2)n1C	0.5	0.1	0.7	-0.3	5.7
O=C(OCCNC(=O)c1cc2ccccc2oc1=O)c1cccnc1	-1.9	-2.5	15.4	49.7*	-3.2
CC(=O)Nc1cccc(Oc2nc(-c3ccccn3)nc3ccccc23)c1	-1.0	.	531.9*	4.0	1.9
COc1cc(N2CCCC2)c(OC)cc1/C=C(/C#N)c1cccc(F)c1	-1.4	-16.2	12.0	1.1	17.0*
SMILES	HDAC3 inh	IDE act	SUMO Mot1 rescue	LANA-H2A inh	IDE inh
COC(=O)[C@H]1[C@H]2C[C@@H]3c4[nH]c5cc(OC)ccc5c4CCN3C[C@H]2C[C@@H](OC(=O)c2cc(OC)c(OC)c(OC)c2)[C@@H]1OC	9.4	2.7	350.9*	0.5	4.6
COc1ccc(NC(=O)C2CC(c3ccc(Cl)cc3)=NO2)cc1OC (stereo not given)	1.5	-4.8	11.1	0.0	-1.6
COc1ccc(-c2cc(=O)oc3cc(OCC(=O)Nc4ccc(CCO)cc4)ccc23)cc1	-7.1	5.3	14.9	3.6	0.8
CS(=O)(=O)c1ccc(Cl)c(NC(=O)COC(=O)CCN2C(=O)C3CC=CCC3C2=O)c1 (stereo not given)	.	0.7	.	.	.
COc1ccc(C(CNC(=O)C2CC(=O)N(Cc3ccccc3)C2)N2CCOCC2)cc1 (stereo not given)	3.3	0.0	3.9	1.0	0.3
CCCCN(C(=O)c1ccc2c(c1)S(=O)(=O)N=C1CCCCCN12)c1c(N)n(CC(C)C)c(=O)[nH]c1=O	.	7.4	.	.	.
COc1cccc(C(=O)N2CCSC2=S)c1	36.8*	-1.8	53.8	-6.6	-0.5
O=C([C@@H]1CCCN1C(=O)c1cccs1)N1CCN(S(=O)(=O)c2cccc(F)c2)CC1	4.8	3.5	-2.0	10.6*	0.2
Cc1cccc(Nc2ncccc2C(=O)O)c1C	4.0	1.8	-12.5	58.8*!	-3.4
CCC(=O)Nc1cccc(C2=NN(c3ccccc3)C(c3ccc(OC)cc3)C2)c1 (stereo not given)	1.8	-3.6	-7.0	-2.0	-5.0
CSc1ccc(CN2CCCN(C)CC2)cc1	2.4	-0.3	53.3	7.6	-1.6
O=C(Cc1cccs1)N/N=C/c1ccccc1	-11.3	.	3.3	-2.6	1.1
Cc1ccc(C(=O)N2CCCC(CCC(=O)N3CCN(c4ccccn4)CC3)C2)cn1 (stereo not given)	-0.9	-5.0	-8.2	10.5*	-5.9
CCCCn1c(N)c(N(CCC(C)C)C(=O)c2ccc3ccccc3c2)c(=O)[nH]c1=O	-5.1	6.6	-1.9	32.5*	7.1
Cc1ccc(S(=O)(=O)c2ccccc2)cc1S	-0.2	.	-2.2	0.2	26.4*
CCCn1nnnc1SCC(=O)N1C(C)CCCC1C (stereo not given)	-2.2	4.2	229.1	3.3	2.4
CC(=O)Nc1ccc(N2S(=O)(=O)c3ccccc3S2(=O)=O)cc1	-3.1	20.3*	3.5	-1.7	-0.5
Cc1cnc(NC(=O)c2ccc(-c3nc4ccccc4s3)o2)s1	5.5	5.4	102.3	28.8*	1.9
O=C(N1CCOCC1)N1CCN(S(=O)(=O)c2ccc(Cl)cc2)CC1	2.9	-3.7	125.5	3.7	5.4
O=Nc1c(O)c2ccccc2c2ccccc12	4.8	2.7	664.0*	4.3	0.1
O=C(CCCN1C(=O)c2cccc3cccc(c23)C1=O)N1CCN(c2ccccc2)CC1	-3.8	1.4	7.5	16.8*	2.9
O=C(N=C1SC2CS(=O)(=O)CC2N1c1ccc(F)cc1)C1CC1 (stereo not given)	-2.7	0.4	-3.9	16.2*	0.2
